VDR inh – inhibitors of human vitamin D receptor; P11473; 400,000 tested, 0.93% active; Potency, µM, for the others: max response, negative = inhibition, usual class: inhibitors; VDR-SRC2-3 peptide fluorescence polarization, 2 h; note: % is set by controls: 0 for no effect and ±100 for the full control effect
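Compounds are added to VDR with labelled SRC2-3 coactivator peptide and held 2 h at room temperature. Inhibition of the VDR–peptide interaction is then read as a change in fluorescence polarization.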
GCN5L2 inh – GCN5L2 (KAT2A) acetyltransferase inhibition. Potency, µM (titrated, usually from 58.9 µM), for inactives: top-dose activity change, negative = inhibition, usual class: inhibitors. Q92830. GCN5L2 HAT assay, ThioGlo1 CoA-SH fluorescence. 390,000 tested, 0.21% active. AID 504327; note: % is set by controls: 0 for no effect and ±100 for the full control effect
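Preincubate 20nM GCN5L2 with compound 15 min, RT → add 50uM ThioGlo1 + 75uM H3(1-25) + 70uM acetyl-CoA → read fluorescence 0 and 20 min. Primary qHTS; fluorescent artifacts likely.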
PKM2 activator – PKM2 (human) enzyme activation; purified PKM2, Kinase-Glo ATP luminescence, activation; response scale: 0% is enzyme alone, no compound; Potency, µM (series often up to 57.5 µM), without a hit: top-dose activation, hits mostly activators; 260,000 tested, 0.34% active; AID 1631; note: % is set by controls: 0 for no effect and ±100 for the full control effect; nearly all actives have a fitted effect of over 55% in size
Target sequence (P14618 whole entry, looked up): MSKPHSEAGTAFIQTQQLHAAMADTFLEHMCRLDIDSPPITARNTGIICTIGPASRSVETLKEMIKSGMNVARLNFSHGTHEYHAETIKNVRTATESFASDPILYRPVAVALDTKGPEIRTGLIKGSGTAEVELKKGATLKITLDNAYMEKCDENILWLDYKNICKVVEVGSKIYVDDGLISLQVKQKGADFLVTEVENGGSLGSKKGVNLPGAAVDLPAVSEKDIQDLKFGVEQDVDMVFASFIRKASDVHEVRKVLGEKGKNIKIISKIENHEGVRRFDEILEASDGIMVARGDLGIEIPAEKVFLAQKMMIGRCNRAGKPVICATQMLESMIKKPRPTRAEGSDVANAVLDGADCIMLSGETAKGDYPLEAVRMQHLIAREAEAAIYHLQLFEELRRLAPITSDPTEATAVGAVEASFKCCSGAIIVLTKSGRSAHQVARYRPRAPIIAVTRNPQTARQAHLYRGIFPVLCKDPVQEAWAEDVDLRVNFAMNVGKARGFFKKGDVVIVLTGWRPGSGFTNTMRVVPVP
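ATP formation by purified human PK-M2, quantified via coupled luciferase luminescence after 1 h at room temperature with 0.1 mM ADP and 0.5 mM PEP final.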
PLK1 PBD inh – PLK1 (human) polo-box domain binding inhibition; Plk1 PBD binding of FITC phosphopeptide, fluorescence polarization; Potency, µM, for the others: max response, negative = inhibition, actives largely listed as inhibitors; P53350; 360,000 tested, 2.8% active; note: series mostly up to about 57 µM; % is set by controls: 0 for no effect and ±100 for the full control effect; nearly all actives have a fitted effect of over 65% in size
GLS inh – glutaminase GLS (human) inhibition; O94925; GLS enzymatic activity, qHTS titration; Potency, µM (top dose mostly 45.5 µM), without a hit: at the highest dose activity change, negative = inhibition, usual class: inhibitors; 410,000 tested, 0.21% active; AID 624170; note: % is set by controls: 0 for no effect and ±100 for the full control effect
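Assay buffer: 45 mM KH2PO4 pH 8.2, 0.02% Tween-20. hKGA acts on L-glutamine (1 mM solution added); product glutamate is reported by an oxidase/peroxidase Amplex Red coupling, with fluorescence taken at baseline and 30 min.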
Mito fusion act – mitochondrial division inhibition or fusion activation; S. cerevisiae fusion-defective mutant growth rescue, CellTiterGlo 48 h; 320,000 tested, 0.23% active; Potency, µM (series often up to 46.1 µM), without a hit: at the top dose growth rescue (activation), hits mostly activators; AID 485298; note: % of control where 0% means no effect; nearly all actives have a fitted effect of over 45% in size
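Luminescent cell viability in 1536-well qHTS format served as the measure of rescued growth in ts fusion-mutant S. cerevisiae cultured on non-fermentable YPEG for 48 hours at 37C.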
* marks the source's active call; other numbers are inactive results; ? = inconclusive; / = not tested or not shown; [ ] = another dose, or the depositor's remark. The list is not random: actives were taken first. Their share in the collection is about 3.4%. Calls come from the whole dose curve; as a rule, active = well fitted curve in the direction sought with a large enough effect; inconclusive = small, poorly fitted or top-dose-only effect, or another doubt; inactive = no such curve, though single readings can be large; an effect the other way counts as inactive or inconclusive. Potency is the fitted concentration of half-maximal effect.

SMILES	VDR inh	GCN5L2 inh	PKM2 activator	PLK1 PBD inh	GLS inh	Mito fusion act
Cc1cc(NC(=O)CSc2nnc(Nc3ccccc3C)s2)no1	-15%	0%	1%	21µM*	-20%	1%
Cc1cn(CC(=O)NCc2nc3ccccc3[nH]2)c(=O)[nH]c1=O	/	/	/	1%	-3%	/
CCc1ccc(C2NC(C(=O)O)CS2)cc1 (stereo not given)	/	1%	-22%	/	/	-3%
O=C1NC2CCCCN2C12CCN(CCCN1c3ccccc3CCc3ccc(Cl)cc31)CC2 (stereo not given)	/	/	/	/	14%	/
CCOC(=O)c1c(C)[nH]c(C)c1C(=O)COC(=O)CNC(=O)c1ccc(OCC)cc1	-9%	-17%	-3%	30µM*	-3%	-1%
N#Cc1c(-c2ccccc2)nc(SCc2ccc(Cl)cc2)[nH]c1=O	79µM*	-28%	/	?	6%	2%
CCOC(=O)c1nn(-c2ccc(C)cc2)c(=O)cc1OCC(=O)N1CCN(c2ccccc2)CC1	-3%	-1%	/	-7%	15%	-3%
O=C(CSc1n[nH]c(-c2ccco2)n1)Nc1ccc(Br)cc1	-15%	-28%	0%	27µM*	0%	-5%
Cc1ccc(S(=O)(=O)N2CCN(c3nc(-c4cccs4)nc4c3ncn4COC(=O)C(C)(C)C)CC2)cc1	-11%	/	/	/	/	/
COC(=O)N1CCC[C@@]2(CCN(C(=O)Nc3ccccc3)C2)C1	0%	-10%	/	/	/	/
CSCC[C@H](NC(=O)[C@H](CC(C)C)NC(=O)CNC(=O)[C@@H]1CCCN1C(=O)[C@H](Cc1ccccc1)NC(=O)[C@H](Cc1ccccc1)NC(=O)[C@H](CC(=O)O)NC(=O)[C@H](Cc1cnc[nH]1)NC(=O)[C@H](CCSC)NC(=O)[C@@H](N)CC(=O)O)C(N)=O	4%	3%	/	/	/	/
CCCCNC(=O)c1ccc2nc(-c3ccco3)c(-c3ccco3)nc2c1	79µM*	-25%	15%	21µM*	-1%	1%
CC1CCCCC1NC(=O)COC(=O)c1ccc2c(c1)OCCO2 (stereo not given)	-10%	-6%	/	2%	12%	6%
Cc1c(Br)c([N+](=O)[O-])nn1CC(=O)N1CCN(C23CC4CC(CC(C4)C2)C3)CC1	12%	0%	-2%[0.46 µM]	-5%	18%	-5%
COc1ccc(OC)c(Nc2ncnc3c2cnn3-c2cccc(C)c2)c1	3%	-15%	9%	0%	6%	16µM*
O=C1CC(c2ccccc2)CC2=C1C1(CCCC1)N=C(Nc1nc3ccccc3o1)N2 (stereo not given)	/	/	/	/	7%	/
O=S(=O)(Nc1ncnc2sc3c(c12)CCC3)c1ccc2ccccc2c1	19%	?	-19%	34µM*	7%	20%
CC(C)(C)NC(=O)C(c1cccs1)N(CC1CCCO1)C(=O)Cn1nnc(-c2cccs2)n1 (stereo not given)	6%	0%	-1%	-8%	-4%	7.1µM*
O=c1cc(-c2ccccc2)[nH]n1-c1ccc([N+](=O)[O-])cc1	-18%	-27%	1%	21µM*	14%	-5%
CCN(CC)S(=O)(=O)c1ccc(O)c(NC(=O)c2ccc(N3CCOCC3)c([N+](=O)[O-])c2)c1	?	-10%	-4%	21µM*	12%	1%
Cc1cccc(-c2nnc(SCC(=O)Nc3cc(C)on3)n2C)c1	0%	-5%	/	-10%	-14%	-1%
O=C(Cc1cccc(C(F)(F)F)c1)Nc1ccccc1	-2%	-7%	-7%	24µM*	3%	3%
COc1ccc(Cc2n[nH]c(=S)o2)cc1	-6%	-3%	3%	-21%	12%	0%
COC(=O)CSc1nc(N2CCCCC2)c2c(c1C#N)CCCC2	-11%	-9%	-6%	24µM*	8%	15%
O=C(Cc1ccc2cccnc2c1)c1ccc(O)cc1O	12%	-1%	12%	-1%	52%	8%
SMILES	VDR inh	GCN5L2 inh	PKM2 activator	PLK1 PBD inh	GLS inh	Mito fusion act
COC(=O)C1(CO)NC(c2cccs2)C2C(=O)N(c3ccccc3)C(=O)C21 (stereo not given)	18%	-2%	1%	27µM*	1%	0%
COc1ccc(/C=C/C(=O)Nc2ccc(NC(C)=O)cc2)cc1S(=O)(=O)N1CCOCC1	-15%	2%	-2%	30µM*	-6%	5%
C(=N\n1cnnc1)/c1cccn1-c1ccccc1	-5%	-7%	28µM*	-4%	-2%	3%
CSCCC(NC(=O)C12CC3CC(CC(C3)C1)C2)C(=O)OCC(=O)c1ccc(C)cc1 (stereo not given)	36%	-3%	1%	-10%	5%	-2%
COc1ccccc1C(=O)Nc1ccc2c(c1)CCCN2C(=O)c1ccccc1	?	-9%	-17%	24µM*	-6%	-24%
O=S(=O)(Nc1cccc(Cl)c1)c1ccc(-n2cccn2)cc1	-2%	-1%	28%	-14%	1%	11%
CC(=O)Nc1ccc(S(=O)(=O)NCC(=O)NNC(=O)c2csc(N3CCOCC3)n2)cc1	4%	4%	/	21µM*	5%	-5%
COc1cc(OC)cc(-c2c(-c3cccs3)c3cc(Br)ccc3n2C)c1	14%	-25%	/	-3%	-2%	13%
N#C/C(=C/c1ccncc1)c1nc2ccccc2s1	71µM*	1%	2%	-9%	4%	-3%
CC(=O)OC1CC(OC(C)=O)[C@]2(C)C(CC(O)[C@]3(C)C2CC[C@@]2(C)C(c4ccoc4)OC(=O)C4O[C@]432)C1(C)C (stereo not given in full)	11%	-18%	/	/	/	/
O=C1CC(=O)N(c2cccc(F)c2)N1	-24%	1%	/	-8%	1%	0%
CCOC(=O)c1c(NC(=O)C2CCCO2)sc(C)c1C (stereo not given)	4%	-8%	-2%	-8%	12%	-8%
Cc1ccc(CC(=O)NCc2ccc(Cl)cc2)cc1	?	3%	0%	15µM*	-29%	0%
Cc1ccc(C)c(N(C)S(=O)(=O)c2ccc3c(c2)oc(=O)n3C)c1	-4%	-14%	/	-14%	0%	3%
COc1ccc(CCC(=O)Nc2ccc3c(c2)OCO3)cc1OC	13%	-3%	0%	-4%	6%	-8%
Cc1ccc(-c2csc3nnc(SCC(=O)NCc4ccc5c(c4)OCO5)n23)cc1	14%	-21%	0%	-7%	-9%	-3%
CN(C(=O)CC1C(=O)NCCN1Cc1ccccc1C(F)(F)F)C1CCOCC1 (stereo not given)	?	-4%	/	11µM*	3%	0%
CO/S(=N\S(=O)(=O)c1ccc(Cl)cc1)c1ccc([N+](=O)[O-])cc1 (stereo not given)	?	-12%	/	/	/	?
O=C(N/N=C/c1ccc(OCCCF)cc1)c1cc(OCC(F)(F)F)ccc1OCC(F)(F)F	-17%	0.89µM*	0%	1%	14%	2%
Cc1ccc2nc(-c3ccc(NC(=O)CSCC(=O)O)cc3)sc2c1	-21%	-4%	-16%	?	5%	-2%
COCCn1nnnc1C(c1ccccc1)N1CCN(Cc2ccc3c(c2)OCO3)CC1 (stereo not given)	5%	-6%	5%	-11%	5%	-3%

Bioassay records deposited in PubChem by National Center for Advancing Translational Sciences (NCATS).
